In the library only some 7.4% were active in any assay of this set; here they are far more common.
FLuc counter = firefly luciferase modulation, counter-screen for miR-21 project | P08659 | purified FLuc, Km substrates, luminescence inhibition | Potency, µM (doses to about 57.5 µM), for inactives: at the top dose activity change, negative = inhibition, hits mostly inhibitors | actives 6.9% (n = 360,000) | AID 588342;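 also: plate controls were vehicle for no effect and reference inhibitor for full effect; nearly all actives have a fitted effect of over 55% in size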
Target sequence (P08659 whole entry, looked up): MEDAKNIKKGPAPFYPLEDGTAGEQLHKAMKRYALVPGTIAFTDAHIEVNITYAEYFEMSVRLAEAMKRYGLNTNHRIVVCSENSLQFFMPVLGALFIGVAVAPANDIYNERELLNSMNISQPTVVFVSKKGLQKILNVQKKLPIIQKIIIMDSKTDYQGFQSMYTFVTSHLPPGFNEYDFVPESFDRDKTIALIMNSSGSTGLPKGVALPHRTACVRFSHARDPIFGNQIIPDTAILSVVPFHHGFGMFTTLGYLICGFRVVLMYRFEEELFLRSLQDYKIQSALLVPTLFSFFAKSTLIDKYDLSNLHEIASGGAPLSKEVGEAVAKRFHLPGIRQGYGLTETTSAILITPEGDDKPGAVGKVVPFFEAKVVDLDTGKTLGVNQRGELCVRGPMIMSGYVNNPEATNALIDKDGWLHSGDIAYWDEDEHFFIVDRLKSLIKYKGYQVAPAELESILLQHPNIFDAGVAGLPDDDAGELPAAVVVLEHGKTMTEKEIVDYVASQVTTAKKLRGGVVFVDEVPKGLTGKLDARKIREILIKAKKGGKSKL
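Biochemical qHTS of compounds, final roughly 60 µM downward over six points, against 10 nM purified firefly luciferase using Km concentrations of substrates (10 uM D-luciferin, 10 uM ATP) in Tris acetate pH 7.5 buffer; luminescence output.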
Rab9 promoter act = activators of Rab9 promoter | actives 2.8% (n = 320,000) | Potency, µM (top dose mostly 9.22 µM), inactives show at the highest dose activation, negative = inhibition, hits mostly activators | Huh7 Rab9 promoter-luciferase reporter, luminescence, 24 h; also: % of control where 0% means no effect; nearly all actives have a fitted effect of over 60% in size
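Steps: seed 1500 Huh7 Rab9-luc cells per well, rest 2 h at 37 °C; add compound in DMSO; incubate 24 h; add luciferase reagent, 10 min ambient; read luminescence.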
ELG1 genotoxic = induces genotoxicity in HEK293T cells with luciferase-tagged ELG1 | HEK293T ELG1-luciferase reporter, luminescence, 16 h | actives 1.3% (n = 330,000) | Potency, µM (series often up to 46 µM), without a hit: at the highest dose activity change, positive = activation, hits mostly activators; also: % of control where 0% means no effect; nearly all actives have a fitted effect of over 60% in size
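Quantitative HTS format in 1536-well plates. HEK293T ELG1-luciferase reporter cells receive test compound and are incubated 16 hr at 37 °C, 5% CO2; ONE-Glo added, 30 min room temperature, then luminescence read.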
SMN2 splice up = increases expression of the SMN2 splice variant; actives 2.8% (n = 210,000); HEK293 SMN2-luciferase splicing reporter, luminescence, 30-36 h; AID 1458; Potency, µM (titrated, usually from 46.1 µM), without a hit: at the top dose activity change, positive = activation, most hits filed as activators; also: % of control where 0% means no effect; nearly all actives have a fitted effect of over 55% in size
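qHTS luciferase splicing reporter: luminescence rises when SMN2 exon 7 is included in transfected HEK293 cells. Compound exposure lasted 30-36 h at 37C, with 4.5 mM final sodium butyrate as control, followed by a ONE-Glo read.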
NPC1 prom act = activators of NPC1 promoter; Huh7 NPC1 promoter luciferase reporter, 24 h; Potency, µM (top dose mostly 9.22 µM), inactives show at the top dose activation, usual class: activators; actives 2.4% (n = 320,000); also: % of control where 0% means no effect; nearly all actives have a fitted effect of over 60% in size
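Luminescence from an NPC1 promoter-driven luciferase reporter in stably transfected Huh7 cells was measured after 24 h compound treatment at 37 °C, followed by 10 min ambient incubation with luciferase detection reagent.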
KinaseGlo FLuc = counter-screen: inhibitors of Kinase-Glo firefly luciferase; actives 0.28% (n = 200,000); Kinase-Glo luciferase, ATP luminescence, 8 min; Potency, µM (doses to about 38.3 µM), for the others: top-dose activity change, negative = inhibition, most hits filed as inhibitors; also: % is scaled to controls: 0 for no effect and ±100 for the full control effect; nearly all actives have a fitted effect of over 60% in size
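Compounds were added to a substrate mix at pH 7.2 (50 mM imidazole, 10 uM ATP, within the enzyme's linear range), followed by Kinase-Glo detection reagent; luminescence was measured after 8 minutes at ambient temperature.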
The depositor's hits bear a star; [ ] = remark or other dose. Calls follow the shape of the dose curve; as a rule, active = well fitted curve in the direction sought with a large enough effect; inconclusive = small, poorly fitted or top-dose-only effect, or another doubt; inactive = no such curve, though single readings can be large; an effect the other way counts as inactive or inconclusive. Potency is read from the fitted curve at half-maximal effect.

What do the screens show for `C/C(=N\Nc1cccc2cccnc12)c1ccccc1O`?
FLuc counter: 1.2µM*; Rab9 promoter act: inconclusive; ELG1 genotoxic: inconclusive; SMN2 splice up: 25µM*; NPC1 prom act: 14%; KinaseGlo FLuc: -5%

Results for Cc1cc(C)c(O)c(-c2cc(C(=O)Nc3cccnc3)[nH]n2)c1 ?
FLuc counter: 19µM*; Rab9 promoter act: 25%; ELG1 genotoxic: -9%; NPC1 prom act: 19%

Results for COc1ccc(/C=N/Nc2nc(N3CCCCC3)nc(N3CCCCC3)n2)cc1[N+](=O)[O-] ?
FLuc counter: -6%; Rab9 promoter act: -6%; ELG1 genotoxic: -8%; SMN2 splice up: -9%; NPC1 prom act: -2%; KinaseGlo FLuc: 0%

What do the screens show for `COc1ccc(N2C(=O)c3ccccc3NC2c2cccnc2)cc1` (stereo not given)?
FLuc counter: 1%; Rab9 promoter act: -7%; ELG1 genotoxic: 9%; SMN2 splice up: 15%; NPC1 prom act: 9%; KinaseGlo FLuc: 2%

What do the screens show for `Cc1cccc(Cn2c(C)c(CNC3CCCCCC3)c(C(=O)O)c2C)c1`?
FLuc counter: -2%; SMN2 splice up: -4%

Results for COc1ccccc1N/N=C1\COC(C)(C)CC1=O ?
FLuc counter: inconclusive; Rab9 promoter act: 29%; ELG1 genotoxic: inconclusive; NPC1 prom act: 23%

How did CCCOc1ccc(C(=O)Nc2ccc(S(=O)(=O)Nc3cc(C)nc(C)n3)cc2)cc1 do in these assays?
FLuc counter: 15µM*; Rab9 promoter act: -1%; ELG1 genotoxic: -4%; NPC1 prom act: 1%

Results for CCOC(=O)c1c(NC(=O)c2cc3nc(-c4ccccc4)cc(C(F)(F)F)n3n2)sc2c1CCC(C)C2 (stereo not given) ?
FLuc counter: -2%

How did COc1cc(CNc2ccc(N3CCN(C(C)=O)CC3)cc2)ccc1OCc1ccccc1 do in these assays?
FLuc counter: inconclusive; Rab9 promoter act: -8%; ELG1 genotoxic: inconclusive; NPC1 prom act: -2%; KinaseGlo FLuc: -2%

How did Cc1ccc(-n2nc3ccc(N)cc3n2)cc1 do in these assays?
FLuc counter: 0.54µM*; Rab9 promoter act: 0.5µM*; ELG1 genotoxic: 1.4µM*; SMN2 splice up: 3.2µM*; NPC1 prom act: inconclusive; KinaseGlo FLuc: -6%

How did Cc1cc(C)nc(N/N=C/C(Cl)=C/c2ccccc2)n1 do in these assays?
FLuc counter: 13µM*; Rab9 promoter act: inconclusive; ELG1 genotoxic: inconclusive; SMN2 splice up: -8%; NPC1 prom act: inconclusive; KinaseGlo FLuc: 17%

What do the screens show for `CCOC(=O)c1cc(-c2ccc(F)cc2)nc2c1c(=O)[nH]c(=O)n2Cc1ccccc1`?
FLuc counter: 0%; Rab9 promoter act: 0%; ELG1 genotoxic: inconclusive; NPC1 prom act: -4%

What do the screens show for `O=C(NCc1ccc(F)cc1)C1CCCN(c2nc3ccsc3c(=O)s2)C1` (stereo not given)?
FLuc counter: 0%; Rab9 promoter act: -5%; ELG1 genotoxic: 0%; SMN2 splice up: -5%; NPC1 prom act: 1%; KinaseGlo FLuc: -2%

How did COc1ccc(C(c2sc3ncnn3c2O)N2CC(C)OC(C)C2)cc1OC (stereo not given) do in these assays?
FLuc counter: 19µM*; Rab9 promoter act: -2%; ELG1 genotoxic: 15%; SMN2 splice up: 24%; NPC1 prom act: -2%; KinaseGlo FLuc: 0%

How did CC(C)(C)NC(=O)CN(Cc1ccc2c(c1)OCO2)C(=O)CCC(=O)Nc1nccs1 do in these assays?
FLuc counter: -24%; Rab9 promoter act: 2%; ELG1 genotoxic: 9%; NPC1 prom act: 1%; KinaseGlo FLuc: -4%

How did CCc1ccc2nc(N(CCN(CC)CC)C(=O)c3cccs3)sc2c1 do in these assays?
FLuc counter: -3%

Results for Cc1ccccc1N=CC1=C(O)c2ccccc2C1=O ?
FLuc counter: 0.13µM*; Rab9 promoter act: 0.25µM*; ELG1 genotoxic: inconclusive; SMN2 splice up: 8.9µM*; NPC1 prom act: inconclusive; KinaseGlo FLuc: 13µM*

Results for CCOC(=O)c1ccccc1-c1cn2cc(Cl)ccc2n1 ?
FLuc counter: 15µM*; Rab9 promoter act: 8%; ELG1 genotoxic: 10%; SMN2 splice up: 6%; NPC1 prom act: -2%; KinaseGlo FLuc: 0%

How did COc1cccc2cc(C(=O)NCc3ccc(F)cc3)c(=N)oc12 do in these assays?
FLuc counter: 8.5µM*; Rab9 promoter act: -2%; ELG1 genotoxic: 6%; NPC1 prom act: 0%

How did CCN(C(=O)COC(=O)c1cn(-c2ccccc2)nc1-c1ccccc1)C1CCS(=O)(=O)C1 (stereo not given) do in these assays?
FLuc counter: 24µM*; Rab9 promoter act: -1%; ELG1 genotoxic: 5%; SMN2 splice up: 11%; NPC1 prom act: -3%; KinaseGlo FLuc: 1%

Results for Cc1cc2nc(N3C(=O)CNC3=S)sc2cc1C ?
FLuc counter: 0.54µM*; Rab9 promoter act: 0.45µM*; ELG1 genotoxic: 18µM*; SMN2 splice up: 4µM*; NPC1 prom act: 0.45µM*; KinaseGlo FLuc: -6%

How did O=C(Cc1sc(Nc2ccccc2)nc1-c1ccccc1)NCc1ccccn1 do in these assays?
FLuc counter: 19µM*; Rab9 promoter act: inconclusive; ELG1 genotoxic: inconclusive; SMN2 splice up: 13µM*; NPC1 prom act: inconclusive; KinaseGlo FLuc: 5%

How did CCN(c1ccccc1)S(=O)(=O)c1nnc(NC(=O)C(C)Oc2ccccc2)s1 (stereo not given) do in these assays?
FLuc counter: -19%

Results for CNS(=O)(=O)c1cccc(C(=O)OCC(=O)Nc2ccc(-c3nc4ccc(C)cc4s3)cc2)c1 ?
FLuc counter: 4.8µM*; Rab9 promoter act: inconclusive; ELG1 genotoxic: 0.73µM*; SMN2 splice up: 1.1µM*; NPC1 prom act: 0.5µM*; KinaseGlo FLuc: -3%

Results for CC(=O)Nc1ccccc1-c1nc2ccccc2n(CC(=O)c2ccc(C)c(C)c2)c1=O ?
FLuc counter: -2%

How did COc1ccc(NC(=O)c2cc(C)on2)cc1 do in these assays?
FLuc counter: 21µM*; Rab9 promoter act: 2.8µM*; ELG1 genotoxic: inconclusive; SMN2 splice up: 11µM*; NPC1 prom act: 2.8µM*; KinaseGlo FLuc: -5%

What do the screens show for `CCOC(=O)CCCSc1nc(-c2ccc3c(c2)OCO3)cc(C(F)(F)F)c1C#N`?
FLuc counter: 2%; Rab9 promoter act: -3%; ELG1 genotoxic: -1%; SMN2 splice up: 2%; NPC1 prom act: 0%; KinaseGlo FLuc: -3%

How did C/C(=C\C(=O)c1ccccc1)Nc1ccc2c(c1)OCO2 do in these assays?
FLuc counter: 3.8µM*; Rab9 promoter act: 4µM*; ELG1 genotoxic: inconclusive; SMN2 splice up: 22µM*; NPC1 prom act: 2.8µM*; KinaseGlo FLuc: -3%

How did COC(=O)Cn1c(=NC(=O)c2ccc3c(c2)OCCO3)sc2ccccc21 do in these assays?
FLuc counter: 8.5µM*

Results for CCSc1nnc2c(n1)[nH]c1c(C)cccc12 ?
FLuc counter: 12µM*; Rab9 promoter act: 5.6µM*; ELG1 genotoxic: inconclusive; SMN2 splice up: -37%; NPC1 prom act: 0%; KinaseGlo FLuc: -6%

Results for C=C(C)Cn1c(SCC(=O)Nc2cccc(Cl)c2)nc2sc3c(c2c1=O)CCCC3 ?
FLuc counter: -7%; SMN2 splice up: -6%

What do the screens show for `CC#CCN1c2ccccc2[C@]23C[C@@H](C(=O)OC)N(C(=O)CC(C)C)C2=NC(C(=O)OC)=C(C(=O)OC)[C@H]13`?
SMN2 splice up: 1%[9.22 µM]; KinaseGlo FLuc: -2%[7.66 µM]
